Compound activity (PubChem)
NPSR antag: neuropeptide S receptor (human) antagonism, cAMP; hit rate 1% among 220,000; CHO-NPSR cells, cAMP TR-FRET, antagonist mode; Potency, µM (series often up to 38.3 µM), usual class: inhibitors; further: nearly all actives have a fitted effect of over 50% in size
PNC assembly inh: blocks assembly of the perinucleolar compartment; activity change (PNC), negative = inhibition, % at 10 µM; PC3M PTB-GFP, PNC prevalence imaging, 16 h; active compounds read low; hit rate 3.1% among 140,000;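 active means readout at or below -70, meaning at least 70% loss of cells showing the perinucleolar compartment, a nuclear body marking cancer cells; inconclusive means readout between -30 and a set limit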
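Compounds are pinned in duplicate onto adhered PC3M cells stably expressing GFP-tagged PTB and incubated 16 h at 37 C. Cells are then fixed, nuclei stained with Hoechst, and PNC-positive cells counted.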
ALDH1A1 inh: ALDH1A1 (human) enzyme inhibition | Purified ALDH1A1, NADH fluorescence, propionaldehyde substrate | Potency, µM (doses to about 75.3 µM), usual class: inhibitors | hit rate 7.3% among 220,000 | AID 1030; active means well fitted inhibition curve with a large enough effect, not every such curve was filed as active; inconclusive means small, poorly fitted or top-dose-only effect, or another doubt; inactive means no such curve, though single readings can be large or run the other way
Target sequence (P00352 whole entry, looked up): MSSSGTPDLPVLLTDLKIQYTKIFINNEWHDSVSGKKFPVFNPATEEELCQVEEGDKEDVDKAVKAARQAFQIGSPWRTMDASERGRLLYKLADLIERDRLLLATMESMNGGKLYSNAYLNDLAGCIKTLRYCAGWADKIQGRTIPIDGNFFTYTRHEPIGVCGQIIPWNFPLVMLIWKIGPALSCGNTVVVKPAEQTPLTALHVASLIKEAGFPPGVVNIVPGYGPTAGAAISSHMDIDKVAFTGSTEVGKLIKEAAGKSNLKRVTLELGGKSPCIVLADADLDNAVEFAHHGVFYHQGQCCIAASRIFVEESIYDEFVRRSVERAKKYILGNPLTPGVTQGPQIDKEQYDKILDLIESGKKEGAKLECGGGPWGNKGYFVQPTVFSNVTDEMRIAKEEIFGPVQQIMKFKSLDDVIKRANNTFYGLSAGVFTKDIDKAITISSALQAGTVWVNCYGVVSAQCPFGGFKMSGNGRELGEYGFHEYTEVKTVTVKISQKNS
IMPase cell inh: cell-permeable inhibitors of inositol monophosphatase (IMPase) | CHO-M1 cells, IP1 accumulation, HTRF TR-FRET ratio | inhibition (IP1 accumulation), % at 46.1 µM | 120,000 tested, under 10 active; active means well fitted curve in the direction sought with a large enough effect in the signal ratio, not every such curve was filed as active; inconclusive means small, poorly fitted or top-dose-only effect, or a change in a side signal; inactive means no such curve, though single readings can be large or run the other way; the % refers to the signal ratio;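 further: cells stimulated with carbachol in lithium chloride buffer; higher means more IMPase inhibition seen as more IP1 and lower FRET ratio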
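Cellular IMPase inhibition is scored as a rise in cytosolic IP1, detected by competitive TR-FRET between d2-labelled IP1 and a europium anti-IP1 antibody. M1-expressing CHO cells were stimulated with carbachol for 30 min at 37C, with lithium (50 mM LiCl) present in the buffer.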
HPGD inh: HPGD (human) dehydrogenase inhibition; AID 894; hit rate 4.3% among 150,000; Potency, µM, usual class: inhibitors; purified HPGD, NADH fluorescence kinetic, PGE2 substrate; P15428; active means well fitted inhibition curve with a large enough effect, not every such curve was filed as active; inconclusive means small, poorly fitted or top-dose-only effect, or another doubt; inactive means no such curve, though single readings can be large or run the other way
Target sequence (P15428 whole entry, looked up): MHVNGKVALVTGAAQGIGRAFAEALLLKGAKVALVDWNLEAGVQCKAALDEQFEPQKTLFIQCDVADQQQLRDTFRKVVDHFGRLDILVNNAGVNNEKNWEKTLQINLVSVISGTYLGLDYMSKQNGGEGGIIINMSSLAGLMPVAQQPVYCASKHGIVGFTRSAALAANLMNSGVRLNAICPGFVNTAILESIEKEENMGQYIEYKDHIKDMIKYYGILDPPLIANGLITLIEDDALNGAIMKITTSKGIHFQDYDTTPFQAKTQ
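20 nM HPGD preincubated 15 min at room temperature with compound in 50 mM Tris-HCl pH 8, 0.01% Tween 20. Started with 1 mM NAD+ and 30 uM prostaglandin E2; NADH fluorescence (360/450 nm) read 5 times over 30-s intervals, last minus first.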
IMPase Li cell: membrane-permeable IMPase blocker, potentiated with lithium | CHO-M1 cells, IP1 TR-FRET (IP-One), carbachol + lithium | Potency, µM (titrated, usually from 59.4 µM), hits mostly inhibitors | hit rate 0.35% among 210,000 | AID 1457;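 further: IP1 builds up when IMPase is blocked and the TR-FRET signal falls; nearly all actives have a fitted effect of over 50% in size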
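CHO cells stably expressing M1 receptor (2000/well) were cultured 16–30 h, then exposed to compounds with a small lithium addition for 30 min at 37C. IP1 was measured by TR-FRET competition; AC50 from Hill fits.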
A number is an active result; . = inactive; ? = inconclusive; / = not tested or not shown; [ ] = another dose, or the depositor's remark. An excerpt weighted towards active compounds, which were near 11% of everything screened. Unless noted, the call rests on the fitted dose curve; in most records, active means well fitted curve in the direction sought with a large enough effect; inconclusive means small, poorly fitted or top-dose-only effect, or another doubt; inactive means no such curve, though single readings can be large; an effect the other way counts as inactive or inconclusive.

SMILES	NPSR antag	PNC assembly inh	ALDH1A1 inh	IMPase cell inh	HPGD inh	IMPase Li cell
Cc1cc(C)nc(N(C#N)CN2C(=O)c3ccccc3C2=O)n1	.[7.67 µM]	.	25µM	.	?	.
O=C(NCc1ccncc1)C1COc2ccccc2O1 (configuration not stated)	.	.	.	.	.	.
O=C(CCn1cnnn1)Nc1ccccc1F	.	/	?	/	/	.
CCOC(C)OCC	/	/	.	/	.	.
O=C(Nc1ccccc1O)c1cccc(S(=O)(=O)N2CCOCC2)c1	.	/	.	/	/	.
COCCCN(C(=S)NC(=O)c1ccc(Br)cc1)c1c(N)n(Cc2ccccc2)c(=O)[nH]c1=O	.	/	.	/	/	.
COc1ccc(N2CN=C3SCC(=O)N3C2)cc1	.	?	.	.	.	.
O=C(c1ccco1)n1c(=S)nc2ccccn21	.[7.67 µM]	.	20µM	.	11.2µM	.
CN(C)c1ccc(/C=[N+](\[O-])C(C)(C)/C=N/O)cc1	.	.	22.4µM	.	.	.
Cc1nnc(SCC(=O)NNC(=O)c2ccco2)n1-c1cccc(Cl)c1	.	/	.	/	/	.
Cc1ccc(S(=O)(=O)CCc2nnc(NC(=O)c3ccco3)s2)cc1	.	/	.	/	/	.
CCS(=O)(=O)CCSc1nc2ccccc2s1	.	.	?	.	.	.
CN(O)/C=N/C(=S)Nc1ccc(Cl)cc1Cl	.	/	1.6µM	/	/	.
Cc1cc(C)c(/C=C2/C(=O)Nc3ccccc32)[nH]1	/	/	/	.	/	/
O=C(CSc1nnc(C2CC2)n1Cc1ccco1)NCC(F)(F)F	.	/	24µM	/	/	.
COc1ccc(OC)c(CCNC(=O)Cn2sc3nc(C)cc(C)c3c2=O)c1	?	.	2.51µM	.	1.41µM	.
Cc1nn(Cc2ccccc2)c2c1C(c1ccc(Cl)cc1)C(C#N)=C(N)O2 (configuration not stated)	.	?	?	.[0.0738 µM]	1µM	.
CC(C)(C)c1ccc(S(=O)(=O)CCc2ccccn2)cc1	.	?	7.1µM	.	.	.
Cc1cc(NS(=O)(=O)c2ccccc2)c([N+](=O)[O-])cc1C	.	?	?	/	.	.
CCC(C)(C)NC(=O)c1cc(OC)c(OC)cc1[N+](=O)[O-]	.	.	.	.	.	.
CCCN(C(=O)CSc1nnnn1C)C1CCS(=O)(=O)C1 (configuration not stated)	.	/	.	/	/	.
CN(Cc1ccccc1)C(=O)C1CCN(S(=O)(=O)c2cc([N+](=O)[O-])ccc2Cl)CC1	.	.	6.3µM	.	/	/
COc1ccc(S(=O)(=O)N(CCc2ccccc2)CC(N)=O)cc1	.	/	7.94µM	/	/	.
CCCCC1(C)OC(=O)C(=Cc2ccc(N(C)C)cc2)C(=O)O1 (configuration not stated)	.	.	1.12µM	.	11.2µM	.
O=C(CNS(=O)(=O)c1cccc2nsnc12)NC1CCCCC1	.	-111	.	.	.	.
SMILES	NPSR antag	PNC assembly inh	ALDH1A1 inh	IMPase cell inh	HPGD inh	IMPase Li cell
Cc1ccc2nc(-c3cccnc3)cc(C(=O)N3CCN(c4ccc([N+](=O)[O-])cc4)CC3)c2c1	5µM	/	8.9µM	/	/	.
CCCOc1ccc([N+](=O)[O-])cc1C1NC(=S)NC(c2ccccc2)=C1C(=O)OCC (configuration not stated)	.	.	?	.	.	.
Cc1[nH]c2ccccc2c1N=Nc1cccc(C(=O)O)c1	.	?	.	.	.	.
CCC(C)c1ccc(O)c(N)c1 (configuration not stated)	.	.	25.1µM	.	?	.
COCCCNC(=O)c1ccc(-n2nc(C(F)(F)F)cc2-c2cccs2)cc1	.	.	20µM	.	14.1µM	.
O=C(N/N=C/c1cc(Cl)cc([N+](=O)[O-])c1O)C1CC1	.	/	?	/	/	/
COc1cccc(CN2CCN(S(=O)(=O)c3ccc(Br)cc3)CC2)c1	.	.	.	.	.	.
Nc1nc2ccccc2n1/N=C/c1ccc([N+](=O)[O-])s1	.	-83.0	.	/	.	.
CSc1nc(=NC(C)=O)ss1	.	.	1.8µM	.	?	.
COc1ccc(-c2noc(CCCC(=O)NCc3ccco3)n2)cc1OC	.[7.67 µM]	?	.	.	.	.
COc1ccc(/C(O)=C2/C(=O)C(=O)N(CCN3CCOCC3)C2c2ccccn2)cc1 (configuration not stated)	.	.	22.4µM	.	/	/
Cc1cccc(-n2c(O)c(C=Nc3ccccc3-c3n[nH]c(=S)[nH]c3=O)c3ccccc3c2=O)n1	.	/	?	/	/	/
CCn1c(SCc2nc(-c3ccccc3)no2)nnc1-c1cccs1	.	.	.	.	.	.
CC(C)(C)NS(=O)(=O)c1cnc(Cl)c(Cl)c1	.	.	32µM	.	.	.
COC(=O)CC1C(=O)NCCN1C(=S)Nc1ccccc1 (configuration not stated)	.	.	.	/	.	.
CCc1ccc(C2=NN(S(C)(=O)=O)C(c3cccs3)C2)cc1 (configuration not stated)	.	-100	20µM	.	.	.
N#CC(C#N)=Cc1cc2ccccc2nc1N1CCOCC1	.	.	11µM	/	.	.
COc1ccccc1N(CC(=O)Nc1cc(C)on1)S(=O)(=O)c1ccc(Cl)cc1	.	.	.	.	14µM	.
CN1CCN(C2CCCCCC2)CC1	.	-119	.	.	.	.
CC(C)Cn1c(SCC(=O)N2CCN(C(=O)c3ccco3)CC2)nc2ccccc2c1=O	.	/	31.6µM	/	/	.
Cc1cccc2cc(CN(CC3CCCO3)S(=O)(=O)c3ccccc3)c3nnnn3c12 (configuration not stated)	.	.	?	.	.	.
COc1ccc2c(c1OC)CCC2=O	.	.	?	.	?	.
CCOC(=O)CSC(=S)NC(=O)c1ccc(OC)cc1	.	.	?	/	10µM	.
COC(=O)/C=C1\SC(N2CCOCC2)=C(c2ccc(OC)cc2)C1=O	.	/	7.9µM	/	/	.
CN(C)/C=N/S(=O)(=O)c1ccc(Cl)cc1	.	/	.	/	/	.
SMILES	NPSR antag	PNC assembly inh	ALDH1A1 inh	IMPase cell inh	HPGD inh	IMPase Li cell
COc1ccc(/C=N/NC(=O)Cn2ccnc2C)cc1OC	.	/	/	/	/	/
O=C(COc1ccc2c(c1)CCC2)NCc1ccccc1	.	.	.	/	.	.
CCOC(=O)c1c(NC(=O)CSc2nnc(C)s2)sc2c1CCCCC2	?	.	?	.	.	.
CC(C)(c1cc(Br)c(O)c(Br)c1)c1cc(Br)c(O)c(Br)c1	/	/	.	/	?	.
COc1ccc(OC)c(N(CC(=O)Nc2ccc3c(c2)OCO3)S(=O)(=O)c2ccccc2)c1	.	.	.	.[1.84 µM]	32µM	.
CN(Cc1ccc(OC(F)F)cc1)C(=O)c1ccc2nccnc2c1	.	?	.	.	.	.
CCC(=O)N(Cc1cc2c(C)ccc(C)c2[nH]c1=O)C1CCCCC1	.	.	?	.	.	.
COc1cccc(-c2noc(Cn3nc(C)c([N+](=O)[O-])c3C)n2)c1	.	.	.	.	25µM	.
COc1cccc(NC(=O)CN2CCN(S(=O)(=O)c3ccc(F)cc3)CC2)c1	.	-111.3	.	.	.	.
